According to PubChem BioAssay (Tox21):
Results filed as inconclusive are left out. Where a call stands in place of a potency, no number is given. Activity calls are given as the source filed them. Unless noted, calls come from the whole dose curve; as a rule, active = well fitted curve in the direction sought with a large enough effect in the repeat runs; inconclusive = weak or mixed curves; inactive = no such curve, though single readings can be large; an effect the other way counts as inactive or inconclusive.

Columns and labels:
[1] = target: Acetylcholinesterase (Homo sapiens) (UniProt P22303); test: Acetylcholinesterase (AChE) small molecule antagonists: enzyme-based qHTS assay (AID 1347397; calls by dose curve; note: nearly all actives have a fitted effect of over 55% in size); conditions: Potency: AChE enzyme activity inhibition
Sequence of Acetylcholinesterase (Homo sapiens) (P22303 whole entry, looked up): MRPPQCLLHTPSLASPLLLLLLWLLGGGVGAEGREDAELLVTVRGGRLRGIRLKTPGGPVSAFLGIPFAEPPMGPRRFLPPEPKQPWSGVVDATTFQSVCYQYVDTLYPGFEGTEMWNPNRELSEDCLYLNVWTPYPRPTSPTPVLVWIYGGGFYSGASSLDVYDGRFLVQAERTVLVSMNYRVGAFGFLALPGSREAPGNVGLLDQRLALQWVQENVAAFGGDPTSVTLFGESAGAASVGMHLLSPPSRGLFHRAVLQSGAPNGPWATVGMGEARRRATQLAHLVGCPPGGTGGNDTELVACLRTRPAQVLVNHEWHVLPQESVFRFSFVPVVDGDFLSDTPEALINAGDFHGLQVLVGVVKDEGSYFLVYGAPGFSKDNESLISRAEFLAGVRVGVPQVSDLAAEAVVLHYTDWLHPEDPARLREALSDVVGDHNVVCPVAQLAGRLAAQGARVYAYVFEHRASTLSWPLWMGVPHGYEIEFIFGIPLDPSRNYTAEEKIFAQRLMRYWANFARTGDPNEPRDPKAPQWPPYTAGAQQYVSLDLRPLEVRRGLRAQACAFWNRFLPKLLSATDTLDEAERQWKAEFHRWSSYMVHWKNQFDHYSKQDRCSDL
In short: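 Recombinant human AChE, dispensed at 50 mU/mL, was preincubated with Tox21 10K compounds or DMSO vehicle for 30 min at room temperature. DTNB plus acetylthiocholine was then added, and thiocholine was measured colorimetrically after a further 10 min.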

[2] = target: Acetylcholinesterase (Homo sapiens) (UniProt P22303); test: Acetylcholinesterase (AChE) small molecule antagonists: fluorescence cell-based qHTS assay (AID 1347398; calls by dose curve; note: nearly all actives have a fitted effect of over 50% in size; note: potency is the fitted concentration of half-maximal effect); conditions: Potency: AChE activity
In short: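 Human SH-SY5Y cells were plated overnight at 37 C, exposed to compound for 30 min at 37 C, 5% CO2, then given acetylthiocholine plus Thiolite Green for 40 min at room temperature; thiocholine fluorescence (Ex/Em 490/520 nm) reports endogenous AChE activity.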

[3] = target: Acetylcholinesterase (Homo sapiens) (UniProt P22303); test: Acetylcholinesterase (AChE) small molecule antagonists: enzyme-based qHTS assay with human liver microsomes (AID 1347399; calls by dose curve; note: nearly all actives have a fitted effect of over 60% in size); conditions: Potency: qHTS inhibition
In short: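 Recombinant human AChE (50 mU/mL in the enzyme mix) and human liver microsomes (0.25 mg/mL final) were preincubated with compound and NADPH (0.25 mg/mL final) for 30 min at 37 C. Acetylthiocholine/DTNB was then added; thiocholine was read colorimetrically after 10 min at room temperature.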

[4] = target: Cytochrome P450 2D6 (Homo sapiens) (UniProt P10635); test: Cytochrome P450 Family 2 Subfamily D Member 6 (CYP2D6) small molecule antagonists: luciferase reporter qHTS assay (AID 1671196); note: nearly all actives have a fitted effect of over 50% in size; note: potency is the fitted concentration of half-maximal effect
Sequence of Cytochrome P450 2D6 (Homo sapiens) (P10635 whole entry, looked up): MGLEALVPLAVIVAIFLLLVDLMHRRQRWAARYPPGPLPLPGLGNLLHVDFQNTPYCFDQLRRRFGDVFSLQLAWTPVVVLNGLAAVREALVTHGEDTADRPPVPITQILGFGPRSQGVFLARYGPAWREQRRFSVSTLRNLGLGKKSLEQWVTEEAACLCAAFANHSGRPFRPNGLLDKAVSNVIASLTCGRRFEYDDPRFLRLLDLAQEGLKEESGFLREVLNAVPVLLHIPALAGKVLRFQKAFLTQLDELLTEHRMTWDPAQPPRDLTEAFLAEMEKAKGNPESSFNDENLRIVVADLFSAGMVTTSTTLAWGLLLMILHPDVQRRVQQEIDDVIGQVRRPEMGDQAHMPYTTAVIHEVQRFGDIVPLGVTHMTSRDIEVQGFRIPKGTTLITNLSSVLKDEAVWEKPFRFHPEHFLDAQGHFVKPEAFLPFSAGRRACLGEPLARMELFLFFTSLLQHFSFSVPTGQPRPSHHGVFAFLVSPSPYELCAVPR
In short: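 Read-out is luminescence from luciferin formed by CYP2D6 turnover of a proluciferin substrate, recorded as relative luminescence units. Reactions ran 1 h at room temperature after NADPH regeneration solution was added.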

[5] = target: Cytochrome P450 2C19 (Homo sapiens) (UniProt P33261); test: Cytochrome P450 Family 2 Subfamily C Member 19 (CYP2C19) small molecule antagonists: luciferase reporter qHTS assay (AID 1671197); note: nearly all actives have a fitted effect of over 65% in size; note: potency is the fitted concentration of half-maximal effect
Sequence of Cytochrome P450 2C19 (Homo sapiens) (P33261 whole entry, looked up): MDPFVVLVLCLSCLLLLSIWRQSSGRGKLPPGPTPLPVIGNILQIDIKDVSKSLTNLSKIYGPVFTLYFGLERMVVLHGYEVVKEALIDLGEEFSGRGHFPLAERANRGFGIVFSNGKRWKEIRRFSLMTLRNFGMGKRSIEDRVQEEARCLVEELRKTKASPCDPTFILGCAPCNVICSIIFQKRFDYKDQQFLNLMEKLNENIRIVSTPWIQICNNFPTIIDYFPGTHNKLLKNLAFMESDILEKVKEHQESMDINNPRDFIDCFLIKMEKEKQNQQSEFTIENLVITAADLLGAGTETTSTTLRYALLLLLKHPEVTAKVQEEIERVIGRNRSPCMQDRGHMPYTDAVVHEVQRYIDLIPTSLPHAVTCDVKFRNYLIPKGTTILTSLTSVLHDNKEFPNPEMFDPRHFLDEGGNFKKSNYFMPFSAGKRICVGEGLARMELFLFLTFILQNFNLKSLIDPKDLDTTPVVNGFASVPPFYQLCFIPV
In short: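 Enzyme-substrate mix with proluciferin substrate (P450-Glo CYP2C19 system) preincubated with compounds 10 min at room temperature; NADPH regeneration solution added, 37C for 1 h; detection reagent stops reaction, luminescence read after 20 min. Ketoconazole positive control.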

[6] = target: Cytochrome P450 2C9 (Homo sapiens) (UniProt P11712); test: Cytochrome P450 Family 2 Subfamily C Member 9 (CYP2C9) small molecule antagonists: luciferase reporter qHTS assay (AID 1671198); note: nearly all actives have a fitted effect of over 50% in size; note: potency is the fitted concentration of half-maximal effect
Sequence of Cytochrome P450 2C9 (Homo sapiens) (P11712 whole entry, looked up): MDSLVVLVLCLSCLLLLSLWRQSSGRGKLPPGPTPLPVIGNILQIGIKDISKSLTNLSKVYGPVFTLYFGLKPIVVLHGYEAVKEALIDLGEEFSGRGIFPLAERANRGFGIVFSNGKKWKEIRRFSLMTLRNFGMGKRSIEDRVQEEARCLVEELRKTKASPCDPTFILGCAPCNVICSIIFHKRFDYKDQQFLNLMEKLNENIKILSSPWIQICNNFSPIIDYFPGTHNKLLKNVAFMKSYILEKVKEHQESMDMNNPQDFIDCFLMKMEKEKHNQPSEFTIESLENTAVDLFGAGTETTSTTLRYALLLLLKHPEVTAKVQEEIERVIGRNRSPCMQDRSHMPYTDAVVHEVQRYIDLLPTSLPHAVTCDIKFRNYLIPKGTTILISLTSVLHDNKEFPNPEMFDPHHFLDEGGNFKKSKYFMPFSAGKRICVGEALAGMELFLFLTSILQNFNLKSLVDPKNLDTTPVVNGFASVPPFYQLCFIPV
In short: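 CYP2C9 activity was measured with a P450-Glo proluciferin substrate. Enzyme–substrate mix was held with compound for 10 min at room temperature, then NADPH regeneration solution was added for 1 h at 37C. Luciferin product was read as luminescence.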

[7] = target: Cytochrome P450 1A2 (Homo sapiens) (UniProt P05177); test: Cytochrome P450 Family 1 Subfamily A Member 2 (CYP1A2) small molecule antagonists: luciferase reporter qHTS assay (AID 1671199); note: nearly all actives have a fitted effect of over 50% in size; note: potency is the fitted concentration of half-maximal effect
Sequence of Cytochrome P450 1A2 (Homo sapiens) (P05177 whole entry, looked up): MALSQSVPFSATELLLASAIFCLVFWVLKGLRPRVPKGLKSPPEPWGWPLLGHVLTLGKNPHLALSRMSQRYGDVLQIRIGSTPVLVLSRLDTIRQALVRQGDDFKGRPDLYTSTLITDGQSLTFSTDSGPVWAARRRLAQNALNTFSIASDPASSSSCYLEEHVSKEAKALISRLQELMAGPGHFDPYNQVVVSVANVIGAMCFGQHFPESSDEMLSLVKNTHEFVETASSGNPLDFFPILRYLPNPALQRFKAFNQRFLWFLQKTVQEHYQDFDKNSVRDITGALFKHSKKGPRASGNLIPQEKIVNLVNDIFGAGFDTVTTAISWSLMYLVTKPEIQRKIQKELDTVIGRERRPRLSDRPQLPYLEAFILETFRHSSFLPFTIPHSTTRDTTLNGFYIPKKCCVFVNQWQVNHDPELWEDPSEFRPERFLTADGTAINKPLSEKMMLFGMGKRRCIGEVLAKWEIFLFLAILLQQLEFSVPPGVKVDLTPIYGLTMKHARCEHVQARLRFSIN
In short: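 P450-Glo CYP1A2, 1536-well qHTS: enzyme/proluciferin substrate + cpd (DMSO), 10 min RT; NADPH regen, 1 h RT; detection reagent, 20 min; luminescence, RLU.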

[8] = target: Voltage-gated inwardly rectifying potassium channel KCNH2 (Homo sapiens) (UniProt Q12809); test: Human Ether-a-go-go-Related Gene (hERG) channel small molecule antagonists: fluorescence cell-based qHTS assay (AID 1671200); note: nearly all actives have a fitted effect of over 50% in size; note: potency is the fitted concentration of half-maximal effect
Sequence of Voltage-gated inwardly rectifying potassium channel KCNH2 (Homo sapiens) (Q12809 whole entry, looked up): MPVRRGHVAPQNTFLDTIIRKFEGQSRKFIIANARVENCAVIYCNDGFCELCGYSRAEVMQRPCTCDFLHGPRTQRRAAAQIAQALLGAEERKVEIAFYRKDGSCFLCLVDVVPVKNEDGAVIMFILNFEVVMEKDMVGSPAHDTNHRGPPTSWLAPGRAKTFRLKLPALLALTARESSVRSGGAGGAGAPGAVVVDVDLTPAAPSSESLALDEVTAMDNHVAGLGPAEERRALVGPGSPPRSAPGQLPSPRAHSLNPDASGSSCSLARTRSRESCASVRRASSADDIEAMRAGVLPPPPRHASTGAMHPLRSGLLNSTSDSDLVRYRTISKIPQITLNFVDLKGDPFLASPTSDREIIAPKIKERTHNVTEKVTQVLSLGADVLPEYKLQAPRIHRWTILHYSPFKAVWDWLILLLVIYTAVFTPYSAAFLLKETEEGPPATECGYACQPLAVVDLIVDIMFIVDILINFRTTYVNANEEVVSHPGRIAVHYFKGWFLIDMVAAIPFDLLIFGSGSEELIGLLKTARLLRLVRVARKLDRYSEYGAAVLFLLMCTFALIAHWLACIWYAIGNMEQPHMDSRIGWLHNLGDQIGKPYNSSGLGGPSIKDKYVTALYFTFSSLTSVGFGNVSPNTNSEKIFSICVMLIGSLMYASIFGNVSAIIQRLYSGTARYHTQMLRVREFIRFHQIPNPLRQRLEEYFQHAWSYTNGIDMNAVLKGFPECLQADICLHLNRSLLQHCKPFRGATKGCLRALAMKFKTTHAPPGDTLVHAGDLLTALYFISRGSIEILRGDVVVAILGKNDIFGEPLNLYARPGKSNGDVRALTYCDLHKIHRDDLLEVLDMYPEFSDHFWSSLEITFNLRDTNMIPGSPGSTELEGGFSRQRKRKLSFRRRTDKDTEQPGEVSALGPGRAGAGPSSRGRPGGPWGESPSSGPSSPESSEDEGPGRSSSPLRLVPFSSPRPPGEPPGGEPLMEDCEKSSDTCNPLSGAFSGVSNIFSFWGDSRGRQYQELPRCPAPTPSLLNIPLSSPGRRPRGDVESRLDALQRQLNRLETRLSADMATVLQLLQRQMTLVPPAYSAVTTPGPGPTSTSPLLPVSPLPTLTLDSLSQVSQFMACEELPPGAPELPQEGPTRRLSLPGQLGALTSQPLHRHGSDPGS
In short: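 hERG-U2OS cells plated overnight at 37 C, loaded with FluxOR II dye 1 h at RT in dark; after 10 min, thallium stimulus added. Fluorescence (480/540 nm) read kinetically for 2 min at 1 s intervals.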

[9] = target: Cytochrome P450 3A4 (Homo sapiens) (UniProt P08684); test: Cytochrome P450 Family 3 Subfamily A Member 4 (CYP3A4) small molecule antagonists: luciferase reporter qHTS assay (AID 1671201); note: nearly all actives have a fitted effect of over 50% in size; note: potency is the fitted concentration of half-maximal effect
Sequence of Cytochrome P450 3A4 (Homo sapiens) (P08684 whole entry, looked up): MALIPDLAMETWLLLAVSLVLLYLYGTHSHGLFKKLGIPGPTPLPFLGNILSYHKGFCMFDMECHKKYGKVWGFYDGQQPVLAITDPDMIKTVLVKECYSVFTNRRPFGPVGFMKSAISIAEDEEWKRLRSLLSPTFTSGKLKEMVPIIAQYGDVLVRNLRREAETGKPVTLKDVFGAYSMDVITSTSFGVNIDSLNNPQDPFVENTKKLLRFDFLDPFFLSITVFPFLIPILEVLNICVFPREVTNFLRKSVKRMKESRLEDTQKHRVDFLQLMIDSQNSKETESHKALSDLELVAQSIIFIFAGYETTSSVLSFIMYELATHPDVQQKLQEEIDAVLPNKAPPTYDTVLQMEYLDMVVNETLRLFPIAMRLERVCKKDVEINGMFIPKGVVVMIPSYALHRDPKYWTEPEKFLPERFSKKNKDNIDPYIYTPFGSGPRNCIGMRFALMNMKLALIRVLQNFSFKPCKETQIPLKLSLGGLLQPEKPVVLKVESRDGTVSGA
In short: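 P450-Glo CYP3A4 luminescent assay: compounds preincubated 10 min at room temperature with enzyme and proluciferin substrate, NADPH regeneration added, 1 h room-temperature reaction, stopped with luciferin detection reagent; luminescence read after 20 min. Ketoconazole positive control.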

| Compound | Potency [1] | Potency [2] | Potency [3] | Potency [4] | Potency [5] | Potency [6] | Potency [7] | Potency [8] | Potency [9] |
| --- | --- | --- | --- | --- | --- | --- | --- | --- | --- |
| CN=C=O | inactive | inactive | inactive | 57.2 µM (active) | inactive | inactive | 36.1 µM (active) | inactive | – |
| CC(Cc1ccc2c(c1)OCO2)NO (stereo not drawn) | inactive | inactive | inactive | 38.6 µM (active) | 48.6 µM (active) | 34.4 µM (active) | 6.11 µM (active) | inactive | – |
| BrCC(Br)(Br)Br | inactive | inactive | inactive | inactive | inactive | inactive | inactive | inactive | – |
| CC(O)C(=O)[O][Hg][c]1ccccc1 (stereo not drawn) | inactive | 79.6 µM (active) | inactive | 0.448 µM (active) | 6.33 µM (active) | 1.78 µM (active) | 17.8 µM (active) | 17.4 µM (active) | 6.33 µM (active) |
| CC[C@H](C)[C@H]1O[C@]2(C=C[C@@H]1C)C[C@@H]1C[C@@H](C/C=C(\C)[C@@H](O[C@H]3C[C@H](OC)[C@@H](O[C@H]4C[C@H](OC)[C@@H](NC)[C@H](C)O4)[C@H](C)O3)[C@@H](C)/C=C/C=C3\CO[C@@H]4[C@H](O)C(C)=C[C@@H](C(=O)O1)[C@]34O)O2 | inactive | inactive | inactive | 63.3 µM (active) | 35.6 µM (active) | 35.6 µM (active) | 35.6 µM (active) | inactive | – |
| COc1ccc2c(c1OC)C(=O)O[C@@H]2[C@H]1c2cc3c(cc2CCN1C)OCO3 | inactive | inactive | inactive | 35.2 µM (active) | 3.95 µM (active) | 5.58 µM (active) | 31.4 µM (active) | 21.7 µM (active) | – |
| CC#C[C@]1(O)CC[C@H]2[C@@H]3C[C@H](C)C4=CC(=O)CC[C@]4(C)[C@H]3CC[C@@]21C | inactive | inactive | inactive | inactive | 9.77 µM (active) | 17.4 µM (active) | inactive | inactive | – |
| C#CCC1=C(C)C(OC(=O)C2C(C=C(C)C)C2(C)C)CC1=O (stereo not drawn) | inactive | inactive | inactive | 39.7 µM (active) | 4.99 µM (active) | 12.5 µM (active) | 25 µM (active) | 43.4 µM (active) | – |
| CC(C)NCC(O)c1ccccc1Cl (stereo not drawn) | inactive | inactive | inactive | 7.76 µM (active) | inactive | inactive | inactive | inactive | inactive |
| c1cc[n+]2c(c1)-c1cccc[n+]1CC2 | inactive | inactive | inactive | 7.76 µM (active) | 9.77 µM (active) | inactive | 30.9 µM (active) | inactive | – |
| CNC(C)(C)Cc1ccccc1 | inactive | inactive | inactive | 9.77 µM (active) | inactive | inactive | inactive | inactive | – |
| C[N+]1(C)[C@@H]2CC[C@H]1CC(OC(=O)C(CO)c1ccccc1)C2 (stereo partly drawn) | inactive | inactive | inactive | inactive | inactive | inactive | inactive | inactive | inactive |
| COC(=O)c1cc(Oc2ccc(Cl)cc2Cl)ccc1[N+](=O)[O-] | inactive | inactive | inactive | 22.4 µM (active) | 2.52 µM (active) | 7.1 µM (active) | 15.9 µM (active) | 17.4 µM (active) | – |
| CO/N=C(/C1=NOCCO1)c1ccccc1Oc1ncnc(Oc2ccccc2Cl)c1F | inactive | inactive | inactive | inactive | 7.96 µM (active) | 11.2 µM (active) | 25.2 µM (active) | inactive | – |
| Cc1c([N+](=O)[O-])c(C)c([N+](=O)[O-])c(C(C)(C)C)c1[N+](=O)[O-] | inactive | inactive | inactive | inactive | inactive | inactive | 5.03 µM (active) | – | – |
| ClC(Cl)C(Cl)(Cl)Cl | inactive | inactive | inactive | inactive | inactive | inactive | 31.1 µM (active) | inactive | inactive |
| CC(C)C(Br)C(=O)NC(N)=O (stereo not drawn) | inactive | inactive | inactive | inactive | inactive | inactive | inactive | inactive | inactive |
| CC1=C2C[C@H]3[C@@H](CC=C4C[C@@H](O)CC[C@@]43C)[C@@H]2CC[C@]12O[C@@H]1C[C@H](C)CN[C@H]1[C@H]2C | inactive | inactive | inactive | inactive | inactive | inactive | inactive | inactive | inactive |
| Cc1cnc2c(C(=O)O)c(Cl)ccc2c1 | inactive | inactive | inactive | inactive | inactive | inactive | – | inactive | inactive |
| BrCCCBr | inactive | inactive | inactive | inactive | inactive | inactive | – | inactive | inactive |
| O=[N+]([O-])c1ccccc1-c1ccccc1 | inactive | inactive | inactive | inactive | 35.6 µM (active) | 25.2 µM (active) | 1.59 µM (active) | inactive | inactive |
| CC1(C)C(C=C(Cl)Cl)C1C(=O)OC(C#N)c1ccc(F)c(Oc2ccccc2)c1 (stereo not drawn) | inactive | inactive | inactive | 28.3 µM (active) | 10 µM (active) | 3.17 µM (active) | inactive | inactive | inactive |
